Source: the supplement of paper PMC13380429
A number with no mark means an inactive call.

Test system: Vero E6 infected with SARS-CoV-2
Experiment: inhibition of SARS-CoV-2 cytopathic effect; higher = more antiviral protection, active = above 15
Conditions: 48 h

Row | SMILES | inhibition of SARS-CoV-2 cytopathic effect (1 nM) | inhibition of SARS-CoV-2 cytopathic effect (8.33 nM) | inhibition of SARS-CoV-2 cytopathic effect (100 nM) | inhibition of SARS-CoV-2 cytopathic effect (833.33 nM) | inhibition of SARS-CoV-2 cytopathic effect (10000 nM)
1 | O=C(O)CCCC[C@@H]1SC[C@@H]2NC(=O)N[C@@H]21 [biotin] | 1.38% | 1.22% | -1.51% | 0.93% | 1.95%
2 | CCC(=O)O[C@]1(C(=O)CCl)[C@@H](C)C[C@H]2[C@@H]3C[C@H](F)C4=CC(=O)C=C[C@]4(C)[C@@]3(F)[C@@H](O)C[C@@]21C [halobetasol-propionate] | -3.17% | -1.89% | -2.65% | 1.32% | 4.68%
3 | CN(C)C/C=C/C(=O)Nc1cc2c(Nc3ccc(F)c(Cl)c3)ncnc2cc1O[C@H]1CCOC1 [afatinib] | -2.03% | -3.01% | -5.33% | -8.01% | -9.49%
4 | O=C(Nc1c(Cl)cncc1Cl)c1ccc(OC(F)F)c(OCC2CC2)c1 [roflumilast] | -0.45% | 1.68% | 0.72% | -0.19% | 0.85%
5 | COc1ccc(/C=C\c2cc(OC)c(OC)c(OC)c2)cc1OP(=O)(O)O [fosbretabulin] | 0.43% | 0.77% | -1.34% | -0.84% | -0.38%
6 | CC(C)c1cccc2c(-c3ccccc3)cc(-c3ccc(-c4ccc(C(=O)O)cc4)[nH]3)nc12 | 5.04% | 4.89% | 3.09% | 5.27% | 3.56%
7 | C/C(=C\C(=O)OCCCCCCCCC(=O)O)C[C@@H]1OC[C@H](C[C@@H]2O[C@H]2[C@@H](C)[C@H](C)O)[C@@H](O)[C@H]1O [mupirocin] | -1.43% | -0.61% | 0.52% | 2.09% | 1.36%
8 | Fc1ccc(C(OCCN2CCN(CCCc3ccccc3)CC2)c2ccc(F)cc2)cc1 [vanoxerine] | -2.38% | -0.72% | 2.06% | -3.95% | -11.6%
9 | CC(CNC(=O)c1cccnc1)NC(=O)c1cccnc1 (stereo not given) [nicaraven] | 0.7% | -0.11% | -1.71% | 0.88% | -0.45%
10 | C[C@]12CCC(=O)C=C1CC[C@@H]1[C@@H]2[C@@H](O)C[C@@]2(C)[C@H]1CC[C@]2(O)C(=O)CO [hydrocortisone] | -3.82% | -3.12% | -3.55% | -4.8% | -3.51%
11 | COc1ccccc1C1(O)CCN(CCCn2c3ccccc3c3ccccc32)CC1 | 0.73% | 1.45% | 2.5% | 1.69% | 42.4% (active)
12 | CC[C@H](C)[C@H](NC(=O)[C@H](Cc1ccc(O)cc1)NC(=O)[C@@H](NC(=O)[C@H](CCCNC(=N)N)NC(=O)[C@@H](N)CC(=O)O)C(C)C)C(=O)N[C@@H](Cc1c[nH]cn1)C(=O)N1CCC[C@H]1C(=O)O | -1.39% | 1.3% | 0.18% | -0.77% | 2.67%
13 | OCc1cccnc1 [nicotinyl-alcohol-tartrate] | -0.34% | -0.51% | -0.17% | 0.73% | -0.73%
14 | O=Cc1cn(Cc2ccc(Cl)cc2)c2ccccc12 [oncrasin-1] | 1.13% | -1.86% | 2.77% | 2.11% | 2.76%
15 | CCCCc1nc2cc(/C=C/C(=O)NO)ccc2n1CCN(CC)CC | 2.32% | -0.4% | -5.57% | -20.5% | -27.9%
16 | CN1CCN(CC(=O)N2c3ccccc3C(=O)Nc3cccnc32)CC1 [pirenzepine] | -0.09% | -0.92% | -2.09% | -0.6% | -1.86%
17 | CC(Cc1ccccc1)(NC(=O)CN)c1ccccc1 (stereo not given) [remacemide] | 0.2% | 0.62% | -0.89% | 0.88% | 0.24%
18 | NC(=O)CN1Cc2ccccc2OC1=O [caroxazone] | 1.09% | -3.02% | -3.19% | -4.05% | -0.94%

Row | SMILES | inhibition of SARS-CoV-2 cytopathic effect (1 nM) | inhibition of SARS-CoV-2 cytopathic effect (8.33 nM) | inhibition of SARS-CoV-2 cytopathic effect (100 nM) | inhibition of SARS-CoV-2 cytopathic effect (833.33 nM) | inhibition of SARS-CoV-2 cytopathic effect (10000 nM)
19 | O=C(O)c1cc(O)c2c(c1)[C@H]([C@H]1c3cc(C(=O)O)cc(O)c3C(=O)c3c(O[C@@H]4O[C@H](CO)[C@@H](O)[C@H](O)[C@H]4O)cccc31)c1cccc(O[C@@H]3O[C@H](CO)[C@@H](O)[C@H](O)[C@H]3O)c1C2=O [sennoside-A] | -3.2% | 0% | 0.82% | 0.38% | -2.08%
20 | Nc1nc(OCC2CCCCC2)c2nc[nH]c2n1 | 1.06% | 0.95% | -3.55% | 1.35% | -1.27%
21 | COc1ccc(-n2c(SCCCN3C(=O)c4cccc5cccc(c45)C3=O)nnc2-c2ccncc2)cc1 | -0.26% | 2.51% | -0.79% | -0.8% | -1.41%
22 | C[C@H]1[C@H](C)CC[C@]2(C(=O)O)CC[C@]3(C)C(=CC[C@@H]4[C@@]5(C)C[C@@H](O)[C@H](O)[C@@](C)(CO)[C@@H]5CC[C@]43C)[C@H]12 [asiatic-acid] | -2.75% | -0.62% | -0.32% | 1.12% | -3.69%
23 | Fc1ccc(C(c2ccc(F)cc2)N2CCN(C/C=C/c3ccccc3)CC2)cc1 [flunarizine] | -1.77% | -0.01% | -1.97% | -2.17% | -3.88%
24 | CO/N=C(\C(=O)N[C@@H]1C(=O)N2C(C(=O)OCOC(=O)C(C)(C)C)=C(/C=C\c3scnc3C)CS[C@H]12)c1csc(N)n1 [cefditoren-pivoxil] | -0.67% | -0.15% | -2.07% | -1.49% | -0.51%
25 | CCOC(=O)/C=C(C)/C=C/C=C(C)/C=C/c1c(C)cc(OC)c(C)c1C [etretinate] | -2.16% | 0.11% | 0.84% | 2.68% | 3.85%
26 | N[C@H](CO)C(=O)O [D-serine] | -1.38% | 1.46% | -1.84% | -1.45% | 1.69%
27 | Nc1n[n+]([O-])c2ccccc2[n+]1[O-] [tirapazamine] | -0.88% | 0.77% | 2.11% | 0.37% | 2.74%
28 | CC(COc1ccccc1)NC(C)C(O)c1ccc(O)cc1 (stereo not given) [isoxsuprine] | 0.69% | 2% | -0.95% | 1.95% | -1.14%
29 | O=C(CN1C2=NCCN2c2ccccc21)c1ccc(-c2ccccc2)cc1 | -0.77% | 3.75% | 1.71% | -0.84% | 14.8%
30 | CC(C)C[C@@H](NC(=O)[C@H](C)NC(=O)CNC(=O)[C@@H](NC=O)C(C)C)C(=O)N[C@@H](C)C(=O)N[C@@H](C(=O)N[C@H](C(=O)N[C@@H](C(=O)N[C@@H](Cc1c[nH]c2ccccc12)C(=O)N[C@H](CC(C)C)C(=O)N[C@@H](Cc1c[nH]c2ccccc12)C(=O)N[C@H](CC(C)C)C(=O)N[C@@H](Cc1c[nH]c2ccccc12)C(=O)N[C@H](CC(C)C)C(=O)N[C@@H](Cc1c[nH]c2ccccc12)C(=O)NCCO)C(C)C)C(C)C)C(C)C [gramicidin] | 0.05% | 0.15% | 0.36% | -1.18% | 2.22%
31 | O=C(O)[C@H]1CC[C@H](c2cc3cccnc3c(-c3cccc(F)c3)n2)CC1 | -3.3% | -2.36% | -0.1% | 0.23% | 1.21%
32 | CC12CCC(C(=O)N(CCCCN3CCN(c4ccccn4)CC3)C1=O)C2(C)C (stereo not given) [piricapiron] | -2.91% | -0.34% | -1.87% | 0.95% | 1.64%
33 | COc1ccc(CCCO[C@@H](Cn2ccnc2)c2ccc(OC)cc2)cc1 | -4.38% | -5.95% | -10.2% | -1.69% | 0.39%
34 | CC1CCc2c(N3CCC(O)CC3)c(F)cc3c(=O)c(C(=O)O)cn1c23 (stereo not given) [nadifloxacin] | 3.29% | 1.42% | 0.26% | 3.52% | 2.69%
35 | NC[C@H]1O[C@H](O[C@H]2[C@H](O[C@@H]3O[C@H](CO)[C@@H](O)[C@H]3O)[C@@H](O)[C@H](N)C[C@@H]2N)[C@H](N)[C@@H](O)[C@@H]1O [ribostamycin-sulfate] | 2.02% | -0.235% | -0.77% | -1.25% | -0.88%
